# Data published in PubChem BioAssay (NCATS).
# Unmarked numbers belong to inactive results. Inconclusive results are not listed. Active and inactive are the calls of the source. Unless noted, calls come from the whole dose curve; as a rule, active = well fitted activation curve with a large enough effect; inconclusive = small, poorly fitted or top-dose-only effect; inactive = flat fitted curve, though single readings scatter.
# Biological target: 3',5'-cyclic-AMP phosphodiesterase 4B (Homo sapiens) (UniProt Q07343)
# Sequence (Q07343 whole entry, looked up): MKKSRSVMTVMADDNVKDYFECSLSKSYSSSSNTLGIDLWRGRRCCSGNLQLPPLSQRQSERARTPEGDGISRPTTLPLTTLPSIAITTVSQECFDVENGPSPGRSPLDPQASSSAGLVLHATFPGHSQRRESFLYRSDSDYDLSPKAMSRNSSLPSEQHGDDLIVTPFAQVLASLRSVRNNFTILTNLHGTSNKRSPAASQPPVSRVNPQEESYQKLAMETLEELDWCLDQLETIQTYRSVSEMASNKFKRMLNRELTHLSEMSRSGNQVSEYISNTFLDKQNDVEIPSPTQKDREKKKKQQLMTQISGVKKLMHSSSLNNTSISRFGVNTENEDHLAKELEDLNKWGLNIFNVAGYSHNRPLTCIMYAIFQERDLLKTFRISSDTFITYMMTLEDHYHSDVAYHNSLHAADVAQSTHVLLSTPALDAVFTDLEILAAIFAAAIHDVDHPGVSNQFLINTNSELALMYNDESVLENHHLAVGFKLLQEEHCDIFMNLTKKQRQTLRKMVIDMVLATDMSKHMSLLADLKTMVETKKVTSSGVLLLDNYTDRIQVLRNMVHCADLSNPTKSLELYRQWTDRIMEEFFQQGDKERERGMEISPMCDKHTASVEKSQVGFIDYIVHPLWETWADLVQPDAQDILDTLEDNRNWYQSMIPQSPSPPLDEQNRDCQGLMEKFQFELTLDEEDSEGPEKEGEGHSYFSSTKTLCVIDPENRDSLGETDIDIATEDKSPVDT
# Experiment: qHTS Assay for Inhibitors of PDE-IV (AID 607; active = well fitted activation curve with a large enough effect in the main read-out, with a control signal flat, not every such curve was filed as active; note: % of control where 0% means no effect)
# Conditions: HEK293 ACTOne CNG channel cells, membrane potential fluorescence; series mostly up to 22.9 µM; activation (PDE inhibition): at the top concentration
# Summary of the method: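 ACTOne HEK293 cells carry a modified cAMP-gated CNG channel and express endogenous PDE4; plated 1000 cells/well, compounds up to 22.9 uM final. Membrane-potential dye fluorescence (ex 535/em 590) was read; parental cells received 10 uM forskolin + 100 uM RO 20-1724.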
Compound,activation (PDE inhibition) [%],outcome
CN(C)c1cc2c(Nc3ccc4c(cnn4Cc4ccccc4)c3)ncnc2cn1,-19.2,
NCC(=O)O,12.6,
O=C(CCCCC(=O)Nc1c(I)cc(I)c(C(=O)O)c1I)Nc1c(I)cc(I)c(C(=O)O)c1I,-8.64,
CC(C)N(CCC(=O)c1ccc2ccccc2c1)Cc1ccccc1,19.6,
Clc1ccc2c(c1)N=C(N1CCNCC1)c1ccccc1N2,-7.7,
Cn1cnc2c(NCc3ccccc3)nc(NCCO)nc21,2.84,
CN(C(=O)C(Cl)Cl)c1ccc(OC(=O)c2ccco2)cc1,-3.64,
NC(N)=NCCCCN=C(N)N,,inactive
CCOC(=O)NNc1nncc2ccccc12,-1.97,
O=C(O)/C=C(\CC(=O)O)C(=O)O,0.803,
COc1ccccc1N1CCN(CCN2C(=O)CC3(CCCC3)CC2=O)CC1,-5.65,
O=C1NC(c2cccc([N+](=O)[O-])c2)=CCN1c1ccccc1O,-13.1,
Cc1ncc(CO)c(CO)c1O,4.66,
Nc1c[n+](N2CCOCC2)no1,-3.64,
C[N+](C)(C)CCO,1.33,
Brc1ccc([C@H]2CN3CCSC3=N2)cc1,3.44,

# Tested on: not listed separately
# Experiment: Cellular Toxicity (caspase-3) HepG2 (AID 654);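 note: cells exposed to compound for 16 hours before reading; 0% = DMSO alone and 100% = caspase signal from 100 µM tamoxifen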
# Conditions: HepG2 caspase-3 activation, luminescence, 0% = DMSO only, 100% = tamoxifen; series mostly up to 92.2 µM; caspase-3 activation: at the top concentration
# Summary of the method: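 Caspase 3/7 activation in HepG2 is measured as rising luminescence after a 16 hr treatment at 37 °C. Values are scaled between DMSO basal and 100 uM tamoxifen, and AC50 is fitted with the Hill equation.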
row,Compound,caspase-3 activation [%]
1,Brc1ccccc1-c1ccccc1,0.104
2,C1=CC2C3C=CC(C3)C2C1 (stereo not drawn),0.252
3,CC(C)C(C)(C)C(C)(C)C(C)(C)S,0.0689
4,Nc1cccc2c(N)cccc12,1.08
5,Oc1ccccc1,0.00063
6,CCCC(=O)c1cc(O)c(O)cc1O,-0.424
7,O=C(c1ccccc1)c1ccccc1,-0.782
8,O=C(NO)c1ccccc1,0.442

# Tested on: not listed separately
# Experiment: Cellular Toxicity (caspase-3) Jurkat (AID 655);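 note: cells exposed to compound for 16 h at 37 °C before reading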
# Conditions: Jurkat caspase-3 activation, luminescence; series mostly up to 92.2 µM; caspase-3 activation: at the top concentration
# Summary of the method: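 Caspase 3/7 activation is scored as increased luminescence in Jurkat cells cultured with compound for 16 hours in complete medium. AC50 values come from Hill fits of qHTS concentration-response data normalized to DMSO and 100 uM tamoxifen controls.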
row,Compound,caspase-3 activation [%]
1,Brc1ccccc1-c1ccccc1,-0.745
2,C1=CC2C3C=CC(C3)C2C1 (stereo not drawn),-0.287
3,CC(C)C(C)(C)C(C)(C)C(C)(C)S,2.46
4,Nc1cccc2c(N)cccc12,5.35
5,Oc1ccccc1,1.38
6,CCCC(=O)c1cc(O)c(O)cc1O,-3.4
7,O=C(c1ccccc1)c1ccccc1,-2.07
8,O=C(NO)c1ccccc1,3.67

# Tested on: not listed separately
# Experiment: Cellular Toxicity (caspase-3) SHSY5Y (AID 657);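 note: cells exposed to compound for 16 hours at 37 °C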
# Conditions: SH-SY5Y caspase-3 activation; series mostly up to 91.7 µM; caspase-3 activation: at the top concentration
# Summary of the method: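 Cells plated and incubated 5 h at 37 °C, dosed over a concentration range, incubated 16 h, then given Caspase-Glo 3/7 reagent for 1 h at room temperature before luminescence reading. Staurosporine (10 uM) defined full stimulation.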
row,Compound,caspase-3 activation [%]
1,Brc1ccccc1-c1ccccc1,2.43
2,C1=CC2C3C=CC(C3)C2C1 (stereo not drawn),0.591
3,CC(C)C(C)(C)C(C)(C)C(C)(C)S,1.09
4,Nc1cccc2c(N)cccc12,6.14
5,Oc1ccccc1,3.19
6,CCCC(=O)c1cc(O)c(O)cc1O,8.6
7,O=C(c1ccccc1)c1ccccc1,0.538
8,O=C(NO)c1ccccc1,1.57

# Tested on: not listed separately
# Experiment: Cellular Toxicity (caspase-3) Mesangial (AID 660);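 note: combined caspase 3 and 7 activity read by Caspase-Glo luminescence; cells exposed to compound for 16 h before the caspase read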
# Conditions: mesangial cells, normalized: DMSO 0%, 100 µM tamoxifen 100%; series mostly up to 91.7 µM; caspase-3 activation: at the top concentration
# Summary of the method: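 Seed cells derived from normal human renal glomeruli, incubate 5 h, add compounds across concentrations and incubate 16 h at 37 °C. Caspase 3/7 activation is then quantified by luciferase light, with AC50 derived by Hill modeling.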
row,Compound,caspase-3 activation [%]
1,Brc1ccccc1-c1ccccc1,-0.227
2,C1=CC2C3C=CC(C3)C2C1 (stereo not drawn),0.981
3,CC(C)C(C)(C)C(C)(C)C(C)(C)S,0.145
4,Nc1cccc2c(N)cccc12,-0.93
5,Oc1ccccc1,0.574
6,CCCC(=O)c1cc(O)c(O)cc1O,0.424
7,O=C(c1ccccc1)c1ccccc1,-0.667
8,O=C(NO)c1ccccc1,-1.33
